Here are results for 40 compounds from the supplement of paper PMC7801607.

This assay has as its system Plasmodium berghei ANKA liver stage in HepG2-A16-CD81. Nature of the assay: % inhibition of liver stage parasite viability (luciferase); higher = more inhibition. The conditions noted are these: 5 µM; 48 h. As to the method:
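Single-concentration screen of the MMV Pandemic Response Box. P. falciparum NF54 asexual blood stages: pLDH assay, 72 h at 37 °C, 2 and 20 µM, n=2. Stage IV/V gametocytes (NF54): luciferase reporter (NF54-Pfs16-GFP-Luc, 48 h), ATP bioluminescence (24 h) and PrestoBlue (48 h) at 1 and 5 µM, n=1. P. berghei liver stage (luciferase in HepG2-A16-CD81, 48 h post infection) at 5 µM, n=4. All normalised to DMSO and kill controls as % inhibition.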
On to `CC[C@H]1OC(=O)[C@H](C)[C@@H](O[C@H]2C[C@@](C)(OC)[C@@H](O)[C@H](C)O2)[C@H](C)[C@@H](O[C@@H]2O[C@H](C)C[C@H](N(C)C)[C@H]2O)[C@](C)(O)C[C@@H](C)C(=O)[C@H](C)[C@@H](O)[C@]1(C)O`, for which the “% inhibition of liver stage parasite viability” value (“% inhibition” for short) came to 34%.
With `CN1CCN(Cc2ccc(-c3cnc4[nH]cc(-c5ccc6[nH]ccc6c5)c4c3)cc2)CC1`, the “% inhibition” value was determined as 33.2%.
Consider `CNc1nc(=O)[nH]cc1F`, for which the “% inhibition” value was found to be 18.4%.
With `CC[C@@H](CO)NCCN[C@@H](CC)CO` the figure was 32.9%; with `N#Cc1cc([N+](=O)[O-])ccc1Oc1ccccc1Cl`, 12.4%.
In the case of `O=[N+]([O-])c1cn2c(n1)OC[C@@H](OCc1ccc(OC(F)(F)F)cc1)C2`, the “% inhibition” value was 31.5%.
For `C[C@@H](c1nc(-c2ccc(C#N)cc2)cs1)[C@](O)(Cn1cncn1)c1ccc(F)cc1F`, the “% inhibition” value was -4.98%.
With `O=c1cc(Nc2ccc3ccccc3c2)[nH]c(=O)[nH]1` the figure was 39.9%; with `CCc1cc(O)c(Oc2cccnc2N)cc1F`, 18.6%.
For `Cc1nc2ccc(Cl)cc2c(-c2ccccc2)c1CC(=O)O`, the “% inhibition” value worked out at 24.5%.
For `Cc1c(N)cccc1Cn1ccc(OCCc2cccs2)cc1=O`, the “% inhibition” value came to 17%.
Consider `O=C(CSc1nnc(Br)n1-c1ccc(C2CC2)c2ccccc12)Nc1ccc(C(=O)O)cc1Cl`, for which the “% inhibition” value came out at 27.6%.
With `O=S(=O)(Nc1ccc(O)cc1)c1cccc2cccnc12`, the “% inhibition” value was -2.62%.
With `Nc1nc(F)nc2c1ncn2[C@H]1O[C@@H](CO)[C@H](O)[C@@H]1O`, the “% inhibition” value was determined as 76%.
Turning to `NNC(=O)c1ccncc1`, the “% inhibition” value came out at 22.9%.
For `O=C(NC(=O)N1CCCc2ccccc21)c1ccc(Cl)cc1Cl`, the “% inhibition” value was found to be 36.8%.
As for `Nc1nc(Nc2ccc3nc(-c4ccc(F)cc4)cc(N)c3c2)cc(-c2ccccc2)n1`, the “% inhibition” value worked out at 13.6%.
Under `O=C(Cn1cnc2ccccc2c1=O)Nc1ccccc1` stands 2.82%; under `O=C1C=C(c2ccccc2)S(=O)(=O)c2ccccc21`, 30.4%; under `CCN(CC)CCCC(C)Nc1ccnc2cc(Cl)ccc12` (stereo not given), 14.3%.
On to `CCCCOC(=O)Nc1cc2nc(C3CCCCC3)[nH]c2cc1N(CC)CC`, for which the “% inhibition” value came out at 62%.
`COC(=O)Nc1nc2cc(Sc3ccccc3)ccc2[nH]1`: the “% inhibition” value was -25.4%.
On to `COc1c(F)c(F)cc2c(=O)c(C(=O)O)cn(C3CC3)c12`, for which the “% inhibition” value is 15.1%.
With `CCc1nc2ccc(Cl)cn2c1C(=O)NCc1ccc(N2CCC(c3ccc(OC(F)(F)F)cc3)CC2)cc1` the figure was 72.1%.
On to `CCc1nc2ccccn2c1C(=O)NCc1ccccc1`, for which the “% inhibition” value was 25.4%.
As to `Cc1cc(C2CCCCC2)n(O)c(=O)c1`, the “% inhibition” value came to 14.2%.
For `C=C(C)[C@@H]1CC[C@]2(C(=O)O)CC[C@]3(C)[C@H](CC[C@@H]4[C@@]5(C)CC[C@H](O)C(C)(C)[C@@H]5CC[C@]43C)[C@@H]12`, the “% inhibition” value came out at 57%.
As for `c1cnc(NCc2ccc(CNc3ncccn3)cc2)nc1`, the “% inhibition” value came to 25.6%.
In the case of `N=C(N)c1ccc(COc2ccc(Cl)cc2)cc1`, the “% inhibition” value was -17.2%.
For the compound `COc1ccc(SCC(=O)N2c3ccccc3Sc3ccccc32)cc1`, the “% inhibition” value was determined as 31.1%.
In the case of `O=S(=O)(Nc1cccc2cccnc12)c1ccccc1`, the “% inhibition” value was 0.562%.
On to `Clc1ccc(Cn2c(CN3CCCC3)nc3ccccc32)cc1`, for which the “% inhibition” value was 22.9%.
With `CN1CCN(c2ccc3[nH]c(-c4ccc5[nH]c(-c6ccc(O)cc6)nc5c4)nc3c2)CC1` the figure was -6.69%; with `CC(=O)N[C@H](C)C(=O)N[C@H](Cc1ccccc1)C(=O)O`, 0.6%; with `CC#C[C@]1(O)CC[C@H]2[C@@H]3CCC4=CC(=O)CCC4=C3[C@@H](c3ccc(N(C)C)cc3)C[C@@]21C`, 15.2%.
Regarding `Cc1ccc(C)c(OCCCCCCN2C[C@H](O)[C@@H](O)[C@H](O)[C@H]2CO)c1`, the “% inhibition” value is 11.6%.
Take `N[C@H]1CCC[C@H]1C(=O)O`: the “% inhibition” value stood at 15.8%.
Under `COc1ccc(COc2cc3oc(=O)c4cc(C(C)O)ccc4c3cc2OC)cc1` (stereo not given) stands 8.21%; under `Cc1cc(NS(=O)(=O)c2ccc(-c3ccc(F)cc3F)cc2)no1`, 43.5%.
On to `O=C1CCC(N2C(=O)c3ccccc3C2=O)C(=O)N1` (stereo not given), for which the “% inhibition” value came to 25.6%.
